Test results published in PubChem BioAssay.
Calls of active or inactive are those of the source. No rule for the calls is given here.

The molecules below were run against Pantothenate synthetase (Mycobacterium tuberculosis (strain ATCC 25618 / H37Rv)) (UniProt P9WIL5) (assay: Recombinant Mtb pantothenate synthetase (PanC) inhibitors, coupled enzyme, confirmatory (AID 375;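 also: 0% = full reaction with vehicle and 100% = no enzyme background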)). Details: coupled enzyme assay; at 10 µM, active compounds read high.
Sequence of Pantothenate synthetase (Mycobacterium tuberculosis (strain ATCC 25618 / H37Rv)) (P9WIL5 whole entry, looked up): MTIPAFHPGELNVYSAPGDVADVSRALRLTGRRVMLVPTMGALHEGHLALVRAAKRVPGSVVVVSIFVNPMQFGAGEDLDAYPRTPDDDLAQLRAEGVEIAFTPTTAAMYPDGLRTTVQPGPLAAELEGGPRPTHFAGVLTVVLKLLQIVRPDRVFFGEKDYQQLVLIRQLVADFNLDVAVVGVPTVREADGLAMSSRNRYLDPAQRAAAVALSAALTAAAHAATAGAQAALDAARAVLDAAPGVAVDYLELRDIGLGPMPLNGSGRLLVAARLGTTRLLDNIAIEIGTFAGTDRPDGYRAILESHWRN

Row | Structure (SMILES) | inhibition
1 | CC1(C)Cc2c(c(-c3ccccc3)nc(N3CCCC3)c2C(N)=O)CO1 | 4% (inactive)
2 | N#CC1=C(N)S[C@H](C(=O)C23CC4CC(CC(C4)C2)C3)[C@H]1c1ccncc1 | 0% (inactive)
3 | NC(=O)c1ccccc1NC(=O)CCCN1C(=O)CCC1=O | 10% (inactive)
4 | O=C(COC(=O)c1cnccn1)c1ccc(OC(=O)c2ccccc2)cc1 | 0% (inactive)
5 | CN(C#N)c1nc(N2CCOCC2)nc(N2CCOCC2)n1 | 1% (inactive)
6 | Cc1ccc(-c2nc3cc(N)ccc3o2)cc1 | 0% (inactive)
7 | COCCOC(=O)C1=C(C)OC(N)=C(C#N)C1c1ccc2c(c1)OCO2 (stereo not drawn) | 0% (inactive)
8 | CCOC(=O)CSC1=Nc2ccccc2C2=NC(CC(=O)NCc3cccs3)C(=O)N12 (stereo not drawn) | 4% (inactive)
9 | Cc1ccc2c(CNCc3ccco3)cc(=O)oc2c1 | 0% (inactive)
10 | CCOC(=O)CSc1nc2ccccc2c(=O)n1CCN1CCOCC1 | 0% (inactive)
11 | O=C(Nc1cnn(Cc2ccc(Cl)cc2Cl)c1)c1noc2c1CCCC2 | 4% (inactive)
12 | CCOC(=O)CSc1nn(C)c(=S)s1 | 6% (inactive)
13 | CC1=Nn2c(nnc2-c2ccccn2)SC1 | 7% (inactive)
14 | O=C(NCCCN1CCN(CCCNC(=O)c2ccc(F)cc2)CC1)c1ccc(F)cc1 | 0% (inactive)
15 | O=C(NCc1ccco1)c1ccccc1Nc1ccc(F)cc1 | 0% (inactive)
16 | O=C(CC(C(=O)N1CCc2ccccc21)n1ccnc1)NCc1cccnc1 (stereo not drawn) | 0% (inactive)
17 | CCCOc1cccc(-c2nnc(N)s2)c1 | 0% (inactive)
18 | CCCCNC(=O)c1cc(-c2ccc(F)cc2)on1 | 6% (inactive)
